In PubChem BioAssay AID602342 (Broad Institute, 2012) one finds activation (reporter increase) data, which are given here for 67 compounds.

In all, about 340,000 compounds went through this assay and about 1,000 (0.29%) were called active. The list comes from a sample in which actives are over-represented; it also holds similar structures and randomly drawn compounds. Unmarked numbers belong to inactive results.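 The calls were made as follows: active = mean replicate activation score at least 90 and every replicate individually at or above 90; inconclusive = only one of the two criteria met; inactive = neither criterion met.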

The test can be described thus: miR-122 Renilla sensor signal increase in Huh7, primary screen, miR-122 inhibitor project, cell-based, single point, plate reader (AID 602342).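 Also: higher luciferase means less miR-122 activity so hits act as miR-122 inhibitors.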 Particulars: Huh7 miR-122 Renilla luciferase sensor, 48 h, hits give high values, neutral wells = 0, positive control = 100; at 16.7 µM unless noted.
As to `CC(=O)N(C)C[C@H]1Oc2ncc(-c3cccc(F)c3)cc2C(=O)N([C@@H](C)CO)C[C@H]1C`, the activation (reporter increase) is -3.49%.
Next, `COc1ccc(F)cc1S(=O)(=O)Nc1ccc2c(c1)OCO2`: 99.7% [at 12.5 µM] (active).
Next, `O=S(=O)(NC1CC1)c1ccc(Cl)cc1`: -7.11% [at 12.5 µM]; `CCS(=O)(=O)c1ccc(O)c(NC(=O)COc2ccc(Cl)cc2)c1`: 2.08% [at 12.5 µM]; `O=C(C1CCC1)N1C[C@H]2[C@@H](c3ccccc31)[C@@H](CO)N2C(=O)c1ccccc1F`: -20%.
Take `Cc1ccccc1-c1cnc2c(c1)C(=O)N([C@@H](C)CO)C[C@@H](C)[C@@H](CN(C)CC1CCOCC1)O2`: the activation (reporter increase) is -4.12%.
Take `CC1=C(C)CC(C(=O)NNC(=O)c2ccccc2O)C(C(=O)O)C1` (configuration not stated): the activation (reporter increase) is 151% [at 12.5 µM] (active).
As for `COc1ccc(-c2cc(NC(C)=O)c3ncc(-c4cc(OC)c(OC)c(OC)c4)n3c2)cn1`, the activation (reporter increase) was 107% [at 12.5 µM] (active).
Consider `C[C@@H]1CN([C@@H](C)CO)C(=O)c2cc(-c3cncnc3)cnc2O[C@H]1CN(C)C(=O)c1cccc(F)c1`, for which the activation (reporter increase) was -0.099%.
On to `COc1ccc(C)cc1S(=O)(=O)Nc1cc2c3c(c1)CCC(=O)N3CCC2`, for which the activation (reporter increase) is 150% [at 12.5 µM] (active).
`CCOc1ncccc1C(=O)NNC(=O)c1cccc(S(=O)(=O)Nc2ccccc2OC)c1`: the activation (reporter increase) was -0.667% [at 12.5 µM].
On to `Cc1noc(C)c1NC(=O)Nc1ccc2c(c1)CC(=O)N([C@@H](C)CO)C[C@@H](C)[C@H](CN(C)Cc1ccc(Oc3ccccc3)cc1)O2`, for which the activation (reporter increase) is -3.38%.
With `O=C(Nc1cc(S(=O)(=O)Nc2ccc(Cl)cc2)ccc1O)c1ccc(F)cc1F`, the activation (reporter increase) is 118% [at 12.5 µM] (active).
Under `Cc1ccc(NS(=O)(=O)c2ccc(F)cc2)nc1` stands 4.41% [at 12.5 µM]; under `CCOc1ccccc1CNS(=O)(=O)c1cc(-c2cc(C)no2)ccc1C`, 54.4% [at 12.5 µM].
Take `Cc1ccc(-c2ccc3c(c2)O[C@@H](CN(C)C(=O)CC2CC2)[C@@H](C)CN([C@@H](C)CO)S3(=O)=O)cc1`: the activation (reporter increase) is 12.9%.
Consider `CN1C(=O)c2cc(NC(=O)c3ccc(F)c(F)c3)ccc2OC[C@H]2O[C@@H](CC(=O)N3CCCCC3)CC[C@H]21`, for which the activation (reporter increase) was -8.45%.
Under `CN1C[C@H]2[C@@H](c3ccccc31)[C@@H](CO)N2Cc1ccccc1` stands 2.82%; under `C[C@H]1CCCCO[C@@H](CN(C)C(=O)Nc2cccc3ccccc23)[C@@H](C)CN([C@@H](C)CO)C(=O)c2cc(NS(=O)(=O)c3cn(C)cn3)ccc2O1`, -0.833%.
Consider `O=S(=O)(NCCc1ccccn1)c1cc(Cl)cc(Cl)c1O`, for which the activation (reporter increase) is -4.9% [at 12.5 µM].
In the case of `C[C@@H]1CCCCO[C@H](CN(C)Cc2ccccc2)[C@H](C)CN([C@H](C)CO)C(=O)c2cc(NS(=O)(=O)c3ccc(Cl)cc3)ccc2O1`, the activation (reporter increase) is -12.3%.
Consider `Cc1sc2ncnc(SCC(=O)Nc3ccc(CN4CCCC4)cc3)c2c1C`, for which the activation (reporter increase) is 2.95% [at 12.5 µM].
In the case of `NC(=O)c1cc(S(=O)(=O)NCCCc2ccco2)cs1`, the activation (reporter increase) is 2.02% [at 12.5 µM].
Next, `CC1=C(C)CC(C(=O)NNC(=O)c2csc3c2CCC(C(C)(C)C)C3)C(C(=O)O)C1` (configuration not stated): -0.996% [at 12.5 µM].
As for `Cc1noc(C)c1NC(=O)Nc1ccc2c(c1)C(=O)N([C@H](C)CO)C[C@@H](C)[C@H](CN(C)C(=O)Nc1cccc3ccccc13)OCCCC[C@@H](C)O2`, the activation (reporter increase) is 0.113%.
For the compound `COc1ccccc1CNS(=O)(=O)c1cc2c3c(c1)CCC(=O)N3CCC2`, the activation (reporter increase) was 6.96% [at 12.5 µM].
Regarding `C[C@@H]1CN([C@H](C)CO)C(=O)c2cc(C#CCN(C)C)cnc2O[C@H]1CN(C)C(=O)NC1CCCC1`, the activation (reporter increase) is 26%.
As to `O=C1c2ccccc2C(=O)C1c1ccccc1F`, the activation (reporter increase) is -3.15% [at 12.5 µM].
Regarding `CC(=O)Nc1ccc2nc(NC(=O)CS(=O)(=O)c3ccc(F)cc3)sc2c1`, the activation (reporter increase) is 5.07% [at 12.5 µM].
Under `Cc1cc(-c2ccc(C)c(S(=O)(=O)NCCCN(Cc3ccccc3)C(C)C)c2)on1` stands 46.4% [at 12.5 µM]; under `C[C@@H]1CN([C@@H](C)CO)C(=O)c2cc(NC(=O)Nc3cccc4ccccc34)ccc2O[C@H]1CN(C)Cc1ccc(Oc2ccccc2)cc1`, -7.47%.
Consider `COc1ccc(S(=O)(=O)Nc2ccc3c(c2)C(=O)N([C@@H](C)CO)C[C@@H](C)[C@H](CN(C)C(=O)CCC(F)(F)F)OCCCC[C@H](C)O3)cc1`, for which the activation (reporter increase) was -1.47%.
As to `C[C@H](CO)N1C[C@H](C)[C@H](CN(C)CC2CCCCC2)Oc2c(NC(=O)c3cnccn3)cccc2C1=O`, the activation (reporter increase) was 119% (active).
`COc1ccc(NS(=O)(=O)c2ccc(NC(=O)c3ccc(N(C)S(C)(=O)=O)cc3)cc2)cc1`: the activation (reporter increase) was 3.93% [at 12.5 µM].
`COCC(=O)Nc1ccc2c(c1)C(=O)N(C)[C@@H]1CC[C@@H](CC(=O)NCc3cccc(F)c3)O[C@@H]1CO2`: the activation (reporter increase) was 41.7%.
Take `Cc1ccc(S(=O)(=O)Nc2ccc3c(c2)C(=O)N([C@H](C)CO)C[C@H](C)[C@H](CN(C)S(=O)(=O)c2ccc(F)cc2)O3)cc1`: the activation (reporter increase) is -7.86%.
In the case of `CC(C)NC(=O)N(C)C[C@@H]1Oc2c(NC(=O)c3cnccn3)cccc2C(=O)N([C@@H](C)CO)C[C@@H]1C`, the activation (reporter increase) is 4.6%.
For the compound `O=C(NN=Cc1ccccc1)c1ccccc1`, the activation (reporter increase) is -2.03% [at 12.5 µM].
Take `COc1cccc(-c2cnc3c(NC(C)=O)cc(-c4cc(F)ccc4OC)cn23)c1`: the activation (reporter increase) is 36.5% [at 12.5 µM].
On to `Cn1c(=O)c2cn(-c3cccc4ccccc34)cc2n(C)c1=O`, for which the activation (reporter increase) was -1.8% [at 12.5 µM].
For the compound `Cc1ccc(NS(=O)(=O)c2ccc(C(C)(C)C)cc2)cn1`, the activation (reporter increase) is 23.7% [at 12.5 µM].
Under `CC(C)c1cc(C(=O)O)on1` stands 8.11% [at 12.5 µM]; under `Cc1c(C)c(C)c(S(=O)(=O)NCCc2ccccn2)c(C)c1C`, 107% [at 12.5 µM] (active); under `C[C@@H]1CN([C@@H](C)CO)C(=O)c2cc(C#CC(C)(C)O)cnc2O[C@H]1CN(C)Cc1cccc(F)c1`, 0.476%.
On to `C[C@@H]1CN([C@H](C)CO)C(=O)c2cccc(NC(=O)c3cnccn3)c2O[C@@H]1CN(C)Cc1ccncc1`, for which the activation (reporter increase) is -3.39%.
For the compound `CCc1ccc(-c2cc(C)no2)cc1S(=O)(=O)NCCc1ccc(S(N)(=O)=O)cc1`, the activation (reporter increase) is 124% [at 12.5 µM] (active).
Under `COc1ccc(F)cc1S(=O)(=O)NCC(c1ccc2c(c1)OCO2)N1CCN(C)CC1` (configuration not stated) stands 2.63% [at 12.5 µM].
For the compound `O=C(c1cccnc1)N1C[C@H]2[C@@H](c3ccccc31)[C@@H](CO)N2C(=O)Nc1ccccc1F`, the activation (reporter increase) is -2.82%.
Next, `COc1ccc(CN(C)C[C@H]2OCCCC[C@@H](C)Oc3ccc(NS(=O)(=O)c4ccccc4)cc3C(=O)N([C@@H](C)CO)C[C@@H]2C)cc1`: -4.79%; `C[C@H](CO)N1C[C@H](C)[C@H](CN(C)C(=O)NC2CCCCC2)OCCCC[C@H](C)Oc2ccc(NC(=O)Nc3ccc4c(c3)OCO4)cc2C1=O`: -2.47%; `COc1cc(NS(=O)(=O)c2ccc3ccccc3c2)c2ncccc2c1`: 152% [at 12.5 µM] (active).
Consider `O=C(C[C@@H]1C[C@@H]2c3cc(NC(=O)Nc4ccccc4F)ccc3O[C@@H]2[C@H](CO)O1)NCCc1ccccc1`, for which the activation (reporter increase) was -2.6%.
With `O=C(NC1CCCC1)[C@@H]1[C@@H](CO)[C@@H]2Cn3c(ccc(-c4ccc(F)cc4)c3=O)[C@H]1N2Cc1cocn1`, the activation (reporter increase) is 1.2%.
As for `CCOC(=O)c1c(C)[nH]c(C)c1S(=O)(=O)NCCCc1ccco1`, the activation (reporter increase) is 128% [at 12.5 µM] (active).
Turning to `C[C@H](CO)N1C[C@H](C)[C@@H](CN(C)C(=O)C2CC2)Oc2ncc(-c3cccc(F)c3)cc2C1=O`, the activation (reporter increase) is -1.71%.
As for `CCC(=O)N1[C@@H]2c3ccc(-c4cccnc4)c(=O)n3C[C@H]1[C@H](CO)[C@H]2C(=O)N1CCc2ccccc2C1`, the activation (reporter increase) is 2.45%.
Turning to `C[C@@H]1CN([C@H](C)CO)C(=O)Cc2cc(NS(=O)(=O)c3ccc(F)cc3)ccc2O[C@H]1CN(C)C`, the activation (reporter increase) was 4.8%.
For the compound `CN1CCN(C(=O)C[C@H]2C[C@@H]3c4cc(NS(=O)(=O)c5ccc(F)cc5)ccc4O[C@@H]3[C@@H](CO)O2)CC1`, the activation (reporter increase) was -5.91%.
`COCC(=O)Nc1ccc2c(c1)C(=O)N(C)[C@H]1CC[C@@H](CC(=O)NCc3cccc(F)c3)O[C@H]1CO2`: the activation (reporter increase) is 62.5%.
For `Cn1cnc([N+](=O)[O-])c1Sc1ccccc1`, the activation (reporter increase) was 217% [at 12.5 µM] (active).
Next, `COc1cc(OC)c(C(=O)Nc2ccccc2-c2ccccc2)cc1OC`: 9.15% [at 12.5 µM]; `O=C(NNC(=O)C1CCC1)c1ccccc1`: 1.59% [at 12.5 µM].
With `COc1ccc(OCC(=O)NCCc2ccc(S(N)(=O)=O)cc2)cc1`, the activation (reporter increase) was -15.2% [at 12.5 µM].
Under `COc1ccc(NS(=O)(=O)c2ccc(NC(=S)NC(=O)CC(C)C)cc2)cc1` stands 161% [at 12.5 µM] (active).
`CO[C@@H]1CN(C)C(=O)c2ccc(NC(=O)C3CCC3)cc2OC[C@H](C)N(C(=O)CN(C)C)C[C@H]1C`: the activation (reporter increase) was -7.5%.
For the compound `C[C@H](CO)N1C[C@H](C)[C@@H](CN(C)Cc2ccccc2)Oc2c(NC(=O)C3CCOCC3)cccc2C1=O`, the activation (reporter increase) was 14.3%.
`COc1ccc(S(=O)(=O)Nc2ccc(F)cc2)c(C)c1C`: the activation (reporter increase) is 231% [at 12.5 µM] (active).
